Laboratory results reported in the supplement of paper PMC10681739.

Assays:
ETS1 [1] = target: T1, ETS1 (UniProt P14921); assay: ETS1 binding intensity (PBM fluorescence), ETS1 alone (arbitrary fluorescence units); higher = stronger binding; settings: ETS1 concentration 1 nM; RUNX1 concentration 0 nM
T1 sequence: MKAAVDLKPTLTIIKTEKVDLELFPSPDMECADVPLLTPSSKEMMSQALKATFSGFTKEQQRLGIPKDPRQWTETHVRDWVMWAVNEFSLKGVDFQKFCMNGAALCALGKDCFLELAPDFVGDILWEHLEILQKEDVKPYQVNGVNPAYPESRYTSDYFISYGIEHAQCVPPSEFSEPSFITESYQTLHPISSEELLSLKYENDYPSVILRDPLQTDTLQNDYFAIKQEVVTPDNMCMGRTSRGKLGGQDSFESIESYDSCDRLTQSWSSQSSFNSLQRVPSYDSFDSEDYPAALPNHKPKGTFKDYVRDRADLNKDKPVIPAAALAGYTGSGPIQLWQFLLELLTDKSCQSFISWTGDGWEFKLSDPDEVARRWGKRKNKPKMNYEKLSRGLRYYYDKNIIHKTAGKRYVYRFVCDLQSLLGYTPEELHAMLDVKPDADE

RUNX1 [2] = target: RUNX1 (UniProt Q01196); assay: RUNX1 binding intensity (PBM fluorescence), RUNX1 alone (arbitrary fluorescence units); higher = stronger binding; settings: RUNX1 concentration 2 nM; ETS1 concentration 0 nM
Description: (§1)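 Cooperative gcPBM on 36-bp genomic probes with neighbouring ETS1 and RUNX1 sites. Recombinant human RUNX1 (2 nM) was incubated alone or with ETS1 (25 nM) and detected with anti-RUNX1 antibody plus Alexa488 secondary. Values are medians over 4 replicate spots; the RUNX1+ETS1 data were normalised to the RUNX1-only data. The probes sit in constant array flanks that are not printed.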

ETS1 [3] = target: T1, ETS1; assay: ETS1 binding intensity (PBM fluorescence) in presence of RUNX1, normalised to ETS1-only experiment (arbitrary fluorescence units); higher = stronger binding; settings: ETS1 concentration 1 nM; RUNX1 concentration 25 nM
RUNX1 [4] = target: RUNX1 (UniProt Q01196); assay: RUNX1 binding intensity (PBM fluorescence) in presence of ETS1, normalised to RUNX1-only experiment (arbitrary fluorescence units); higher = stronger binding; settings: RUNX1 concentration 2 nM; ETS1 concentration 25 nM
Description: as §1
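Throughout, for RUNX1 binding intensity (PBM fluorescence) in presence of ETS1, normalised to RUNX1-only experiment: Full-length recombinant human ETS1 or RUNX1 bound to double-stranded 36-bp genomic probes on microarrays, detected by protein-specific primary antibody and Alexa488 secondary, spot fluorescence as median of four replicate spots.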
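Throughout, for RUNX1 binding intensity (PBM fluorescence), RUNX1 alone: Full-length recombinant human RUNX1 bound to double-stranded 36-bp genomic probes on a high-density microarray, scored as Alexa488 fluorescence per spot via anti-RUNX1 antibody, median of four replicate spots.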

Sequence of RUNX1 (Q01196 whole entry): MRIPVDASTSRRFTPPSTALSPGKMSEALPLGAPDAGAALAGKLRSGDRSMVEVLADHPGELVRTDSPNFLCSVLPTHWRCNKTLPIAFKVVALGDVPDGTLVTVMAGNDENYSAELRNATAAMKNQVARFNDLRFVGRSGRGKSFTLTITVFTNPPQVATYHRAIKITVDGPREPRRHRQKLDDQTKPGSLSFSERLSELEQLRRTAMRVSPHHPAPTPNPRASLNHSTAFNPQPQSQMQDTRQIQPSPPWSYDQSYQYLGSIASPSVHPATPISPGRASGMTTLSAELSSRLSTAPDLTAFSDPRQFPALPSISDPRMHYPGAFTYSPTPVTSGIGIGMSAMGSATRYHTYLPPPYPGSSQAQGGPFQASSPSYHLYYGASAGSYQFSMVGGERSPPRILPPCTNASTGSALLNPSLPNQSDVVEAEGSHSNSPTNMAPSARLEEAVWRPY

Sequence | ETS1 binding intensity (ETS1 [1]) | RUNX1 binding intensity (RUNX1 [2]) | ETS1 binding intensity (ETS1 [3]) | RUNX1 binding intensity (RUNX1 [4])
AACAGAGACCCGGAAGTTGTGGGACGAAGCCAGGAC | 4960 | 810 | 6420 | 1260
CTCGTGGGTGCCGGAAGTGGAGGCGGTTGGTGGGGT | 15200 | 707 | 15900 | 1410
TCTTTAAAACCCGGAAGTTCCTGTGGTTCATACGCT | 8500 | 978 | 16500 | 1940
ATGGCGGAGCGGAAGTCCCAGCCACAACGCGAAAAG | 3810 | 782 | 5670 | 1370
ACCCACCCGGAAGTCCTCCTGGCCCACAAGCTCCGC | 2360 | 992 | 2270 | 1630
CTTCAAAGTCAGGAAACCGTTAAACCACACTGCATC | 716 | 1100 | 1910 | 1360
GGGCGCGACTTCCGGGGCGGCGGTTGCATCAGATTC | 1580 | 774 | 1780 | 2100
GGAGGGGCTGGCCGGAAGTGAACCGCAGAGCACGCT | 11600 | 1070 | 33500 | 2980
TGGAAGGCCGGAAAAGGTTTACCACCACACTCCGGT | 1850 | 791 | 3690 | 1320
CTCACTCATCTGACTTCCTGCGGTTTACGACAACAG | 1200 | 11100 | 1970 | 17400
TGGTGGCTATTTCCTCTCCCGCTGTGGTCCCTGGAG | 563 | 728 | 535 | 1470
CCCGCGACACAAGGCGGATGTGGTACCCTCACTTGT | 3250 | 820 | 5070 | 1200
CTCAGGAATGCGGAAGTGCTCTGTGGGCACCCACCA | 2970 | 707 | 5950 | 1560
GAAACCCCATGGGCAGGATGTGGGTGAGCTGTCTGG | 3380 | 742 | 5020 | 1280
TTCTTCCCCCTTCCGGTCGCTGAGTGGTTGAGGCCG | 4140 | 898 | 3610 | 2500
TCGTGTTCTCTTCCGTTCTGTGGTAGCTTTTTGGTA | 655 | 1470 | 557 | 1870
ATGTCCCCAGGAGGATGTGGTGTGTCCACAGGAGGA | 759 | 742 | 1650 | 875
GAGCGGAAACCCGAGAGTCAGTTCAACCACAGCCAC | 592 | 889 | 980 | 1010
TTCAATCACAGGAAACAGACGTCACCCACAGACCTA | 1090 | 794 | 2200 | 983

Sequence | ETS1 binding intensity (ETS1 [1]) | RUNX1 binding intensity (RUNX1 [2]) | ETS1 binding intensity (ETS1 [3]) | RUNX1 binding intensity (RUNX1 [4])
CCCCTCACTTCCCTCAACCCTTCCCACAAACTGGGA | 597 | 1920 | 571 | 2350
AAGGCAAACAGGAAATCATAACCACAAACCAGGAAC | 2960 | 2880 | 25500 | 21700
TGTCTTCAGGAAGTGTAGCAGGTGTTGAGGTCAAGC | 900 | 703 | 998 | 914
TCTGGATTTCCTGTGGGGCTCTCCCACAAGCAGTAC | 518 | 721 | 506 | 1390
CTTAGTGGGGCAGGATGTGGTCAGGGAAGCTGATCT | 4440 | 836 | 29900 | 7670
CGTTTCCTGTCTGGGACTGCGCCCACGCGGTCACGT | 725 | 966 | 922 | 2450
GGTGACACGGCCGGCTTCCTGCCGCAGAGCTCCTGG | 719 | 768 | 639 | 1040
AGAAGGAACTACACAGGAAACCCACTGCCTCGATGG | 2430 | 691 | 1640 | 865
GACTCTTCCGGCCCAGAGCTTTCGGAGTGCGGTTGC | 399 | 858 | 704 | 2130
TCAGGGGAGCGAGCAGGAAGTGGTAAGATTTGATAG | 3680 | 696 | 7210 | 1230
GCTGCTTCCGGCCGCTGGTCGCAGGGCTGCGGGACT | 865 | 677 | 1000 | 1760
ATCTCCACATCCTCCCCATCGACCGCATGGTTTACC | 439 | 1970 | 653 | 3450
TCCTTTTCCGGTGGCGGCGCCGCGCGGTGAGGTTGT | 754 | 731 | 615 | 1880
CTGCCGGAAGCTGCCCCTCCACCATTTTGTGGCCCG | 1770 | 818 | 1850 | 1280
TCAGAGACTTCCGCTCAGCAGCAGCTGCGGCCAGGC | 966 | 671 | 1330 | 1850
ATCTCAACTAGGAAATGTTTTTGTGACCACAAAGGG | 620 | 958 | 2310 | 949
TCCCGGGGAGGAAGTGGCGAGAATGCGGGGGTGGGC | 1340 | 906 | 1440 | 1120
GACTGGACAACTTCCTGGTGGAAAACCGCGACTCTT | 637 | 1050 | 2930 | 2340
